According to PubChem BioAssay AID1211 (NMMLSC, 2008):
Active and inactive are the calls of the source. No rule for the calls is given here.

Target: Estrogen receptor (Homo sapiens) (UniProt P03372)
Test: displacement of fluorescent estrogen from ERalpha – cell-based, Cos7 ERalpha-GFP, flow cytometry, primary screen (AID 1211);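 also: 0% = DMSO vehicle wells and 100% = no E2-Alexa633 signal left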
Conditions: fluorescent ligand competition, stronger effect = higher value

Estrogen receptor (Homo sapiens), sequence (P03372 whole entry, looked up): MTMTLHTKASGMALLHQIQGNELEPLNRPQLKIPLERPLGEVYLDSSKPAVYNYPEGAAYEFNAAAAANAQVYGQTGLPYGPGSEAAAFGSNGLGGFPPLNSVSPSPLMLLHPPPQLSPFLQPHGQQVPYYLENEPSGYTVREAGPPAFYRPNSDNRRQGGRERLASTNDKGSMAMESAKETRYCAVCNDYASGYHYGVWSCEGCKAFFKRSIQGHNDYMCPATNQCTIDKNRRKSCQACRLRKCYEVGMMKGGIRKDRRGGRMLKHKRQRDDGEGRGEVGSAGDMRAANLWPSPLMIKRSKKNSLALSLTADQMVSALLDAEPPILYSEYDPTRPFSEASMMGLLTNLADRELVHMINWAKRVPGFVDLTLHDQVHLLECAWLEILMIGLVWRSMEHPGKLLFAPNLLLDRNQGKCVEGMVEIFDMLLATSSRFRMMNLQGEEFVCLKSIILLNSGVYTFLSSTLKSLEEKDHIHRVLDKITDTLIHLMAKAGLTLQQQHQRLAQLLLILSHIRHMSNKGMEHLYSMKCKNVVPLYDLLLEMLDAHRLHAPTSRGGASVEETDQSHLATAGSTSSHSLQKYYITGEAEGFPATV

Compound	inhibition of ligand binding (at 10 µM)	inhibition of ligand binding (binding inhibition, at 0.1 µM) [%]
Cc1ccc2c(c1C)NC(C(=O)O)C1CC=CC21 (stereo unspecified)	0% (inactive)	
CC(C)COc1ccc2c(c1)c1c3n2CCNC3CCC1 (stereo unspecified)	22% (inactive)	
Cc1ccc(NC(=O)CSc2nnnn2-c2ccc3c(c2)OCO3)cc1C	33% (inactive)	
Cc1ccccc1CSCC(=O)NC(=O)NCc1ccco1	53% (inactive)	27
Nc1ccc(-c2cc(-c3cccc(N)c3)nc(-c3ccccc3)n2)cc1	42% (inactive)	2
CC(C)C1Nc2ccc(C(=O)O)cc2C2C=CCC21 (stereo unspecified)	36% (inactive)	
CN(C(=S)Nc1cccnc1)c1ccc(O)cc1	39% (inactive)	41
COc1ccc(NS(=O)(=O)c2ccc3c(c2)[C@H]2C=CC[C@H]2[C@@H](c2ccc(C(=O)O)cc2)N3)cc1	100% (active)	
CC(=O)NC12CC3CC(C1)CC(C(=O)OCC(=O)Nc1ncc(Cl)c(C)c1Cl)(C3)C2	21% (inactive)	
COc1cc2c3c(c1)/C(=C1/SC(NC(C)=O)=NC1=O)C(=O)N3C(C)(C)C=C2C	29% (inactive)	
CC1CCN(S(=O)(=O)c2ccc(NC(=O)Cc3cccs3)cc2)CC1	62% (inactive)	56
CCCCCCc1cc2c3c(c(=O)oc2cc1OCC(=O)OC)CCC3	0% (inactive)	
COc1cc(-c2nc3ccccn3c2/N=C/c2ccccc2)ccc1O	53% (inactive)	11
COc1ccc(Oc2ccc3c(c2)c2c4n3CCNC4CCC2)cc1 (stereo unspecified)	0% (inactive)	
COc1ccc(OC)c(C2Nc3c(Cl)ccc(C(=O)O)c3C3C=CCC32)c1 (stereo unspecified)	0% (inactive)	
O=C(O)c1ccc2c(c1)[C@@H]1C=CC[C@@H]1[C@H](c1ccccn1)N2	81% (active)	
